Laboratory results: PubChem BioAssay (EPA / NIEHS)
Results filed as inconclusive are left out. Calls of active or inactive are those of the source. The calls were made as follows, unless noted: active = hit-call score of the fitted dose curve at least 0.9, where 1 is the maximum; inactive = score below 0.9.

What was measured:
[1] = ATG_PBREM_CIS: Attagene CIS-FACTORIAL HepG2 Assay for human Phenobarbital-responsive Enhancer Module (PBREM) (AID 2282955); conditions: HepG2 PBREM cis-reporter, Attagene multiplexed transcription; actives raise or lower the signal
In short: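 HepG2 cells transiently transfected with multiple cis-regulated reporter transcription units; endogenous factor activity at the PBREM element measured as reporter mRNA 24 h after dosing, via RT-PCR and capillary electrophoresis of fluorescent fragments; bidirectional fitting versus DMSO.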

[2] = biological target: Paired box protein Pax-6 (Homo sapiens) (UniProt P26367); experiment: ATG_Pax6_CIS: Attagene CIS-FACTORIAL HepG2 Assay for human Paired Box 6 (PAX6) (AID 2282956); conditions: HepG2 CIS-FACTORIAL PAX6 reporter transcription, RNA readout; actives raise or lower the signal
Sequence of Paired box protein Pax-6 (Homo sapiens) (P26367 whole entry, looked up): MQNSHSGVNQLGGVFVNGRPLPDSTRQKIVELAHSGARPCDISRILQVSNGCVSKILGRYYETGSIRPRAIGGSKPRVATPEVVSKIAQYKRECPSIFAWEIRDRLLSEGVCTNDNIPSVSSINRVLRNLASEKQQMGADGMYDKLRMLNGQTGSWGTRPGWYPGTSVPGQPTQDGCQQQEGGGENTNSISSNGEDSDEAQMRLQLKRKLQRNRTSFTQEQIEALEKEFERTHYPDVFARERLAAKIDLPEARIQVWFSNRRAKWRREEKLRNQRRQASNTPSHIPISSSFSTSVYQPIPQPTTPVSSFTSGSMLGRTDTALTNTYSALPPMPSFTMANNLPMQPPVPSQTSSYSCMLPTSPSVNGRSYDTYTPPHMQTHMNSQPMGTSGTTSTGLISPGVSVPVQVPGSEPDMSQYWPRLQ
In short: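 HepG2 cells transiently transfected with cis-promoter-driven multiplexed reporter units sensing endogenous transcription factor activity; 24 h chemical exposure. Reporter mRNA quantified by RT-PCR, 6-FAM labelling, HpaI digestion and capillary electrophoresis; bidirectional fit versus DMSO baseline.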

[3] = ATG_PXRE_CIS: Attagene CIS-FACTORIAL HepG2 Assay for human Pregnane X Receptor Element (PXRE) (AID 2282957); conditions: HepG2 Attagene CIS-FACTORIAL PXRE reporter, mRNA; actives raise or lower the signal
In short: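 Cis-element reporter mRNA in human hepatoma HepG2 cells is measured 24 h post-dosing by RT-PCR, primer-extension labeling and capillary electrophoresis; gain or loss of signal is fitted relative to DMSO.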

[4] = ATG_PPRE_CIS: Attagene CIS-FACTORIAL HepG2 Assay for human Peroxisome Proliferator-activated Response Element (PPRE) (AID 2282958); conditions: HepG2 PPRE cis-element reporter, Attagene transcription factor profiling; actives raise or lower the signal
In short: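 HepG2 cells transiently transfected with multiplexed cis-element reporter units measure endogenous transcription factor activity. After 24 h compound exposure, reporter mRNA is quantified by RT-PCR, 6-FAM labeling, HpaI digestion and capillary electrophoresis; bidirectional fits are made against DMSO baseline.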

[5] = ATG_Sox_CIS: Attagene CIS-FACTORIAL HepG2 Assay for human SRY-box transcription factor (SOX) (AID 2282960); conditions: HepG2 Attagene cis-factorial SOX reporter, mRNA; actives raise or lower the signal
In short: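 HepG2 cells transiently transfected with cis-element-driven multiple reporter transcription units, dosed 24 h; reporter mRNA measured by RT-PCR, FAM labelling, HpaI digestion and capillary electrophoresis. Bidirectional fit versus DMSO baseline.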

[6] = ATG_SREBP_CIS: Attagene CIS-FACTORIAL HepG2 Assay for human Sterol Regulatory Element Binding (SREBP) (AID 2282962); conditions: HepG2 Attagene cis-factorial SREBP reporter, mRNA; actives raise or lower the signal
In short: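 HepG2 cells transiently transfected with multiplexed cis-promoter reporter units sensing endogenous transcription factors; reporter mRNA measured 24 h after dosing by RT-PCR, 6-FAM labeling, HpaI digestion and capillary electrophoresis. Bidirectional fit versus DMSO.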

[7] = biological target: Signal transducer and activator of transcription 3 (Homo sapiens) (UniProt P40763); experiment: ATG_STAT3_CIS: Attagene CIS-FACTORIAL HepG2 Assay for human Signal Transducer and Activator of Transcription 3 (STAT3) (AID 2282963); conditions: HepG2, Attagene cis-factorial STAT3 reporter transcription; actives raise or lower the signal
Sequence of Signal transducer and activator of transcription 3 (Homo sapiens) (P40763 whole entry, looked up): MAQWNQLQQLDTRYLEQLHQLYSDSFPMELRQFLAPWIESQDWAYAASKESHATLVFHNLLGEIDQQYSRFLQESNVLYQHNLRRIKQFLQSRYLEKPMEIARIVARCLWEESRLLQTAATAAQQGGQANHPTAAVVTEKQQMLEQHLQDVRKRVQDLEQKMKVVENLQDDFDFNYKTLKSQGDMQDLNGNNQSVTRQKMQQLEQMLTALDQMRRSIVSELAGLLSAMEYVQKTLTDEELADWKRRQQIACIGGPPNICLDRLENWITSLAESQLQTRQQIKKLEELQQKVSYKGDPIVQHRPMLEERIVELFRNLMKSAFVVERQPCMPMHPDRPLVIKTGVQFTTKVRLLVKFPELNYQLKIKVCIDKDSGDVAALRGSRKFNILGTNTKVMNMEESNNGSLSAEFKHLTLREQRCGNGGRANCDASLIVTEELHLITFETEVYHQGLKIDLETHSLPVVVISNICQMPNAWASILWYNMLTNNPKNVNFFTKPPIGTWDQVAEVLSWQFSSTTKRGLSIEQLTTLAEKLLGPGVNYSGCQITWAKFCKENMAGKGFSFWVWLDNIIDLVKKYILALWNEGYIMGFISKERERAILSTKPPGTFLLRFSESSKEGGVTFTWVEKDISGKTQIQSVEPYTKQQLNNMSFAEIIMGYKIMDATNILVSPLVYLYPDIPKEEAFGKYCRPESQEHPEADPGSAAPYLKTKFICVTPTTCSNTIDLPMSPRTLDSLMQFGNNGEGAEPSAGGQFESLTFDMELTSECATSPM
In short: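 HepG2 cells transiently transfected with cis-element-driven multiple reporter transcription units; after 24 h chemical exposure, reporter mRNA measured by RT-PCR, 6-FAM primer-extension labelling, HpaI digestion and capillary electrophoresis. Bidirectional fitting versus DMSO baseline.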

[8] = ATG_TA_CIS: Attagene CIS-FACTORIAL HepG2 Assay for human TA Basal Promoter (AID 2282964); conditions: HepG2 Attagene CIS-factorial TA basal promoter reporter; actives raise or lower the signal
In short: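 HepG2 cells transiently transfected with multiplexed cis-promoter reporter units, dosed 24 h. Reporter mRNA measured by RT-PCR, 6-FAM labelling, HpaI digestion and capillary electrophoresis; bidirectional fit versus DMSO baseline, serving as background control.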

[9] = ATG_TCF_b_cat_CIS: Attagene CIS-FACTORIAL HepG2 Assay for human T-Cell-Factor with beta-catenin (TCF/b-cat) (AID 2282965); conditions: HepG2 TCF/beta-catenin cis-reporter transcription, actives raise or lower the signal
In short: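 Using capillary electrophoresis as the read-out, labelled reporter cDNA fragments from transiently transfected HepG2 were sized and quantified. Exposure lasted 24 hours; activity in either direction was referenced to DMSO.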

[10] = ATG_TAL_CIS: Attagene CIS-FACTORIAL HepG2 Assay for human TAL Basal Promoter (AID 2282966); conditions: HepG2 Attagene cis-factorial TAL promoter reporter; actives raise or lower the signal;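 also: background control endpoint measuring basal TAL promoter reporter mRNA not a specific factor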
In short: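 In this cell-based multiplex, HepG2 liver cells bearing cis-promoter reporter constructs are dosed for 24 hours. Total RNA is reverse-transcribed and amplified, labelled fragments are sized by capillary electrophoresis, and signal changes are fitted bidirectionally versus DMSO.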

[11] = ATG_TGFb_CIS: Attagene CIS-FACTORIAL HepG2 Assay for human Transforming Growth Factor (TGF) (AID 2282967); conditions: HepG2 Attagene CIS TGFb reporter, mRNA transcription; actives raise or lower the signal
In short: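 HepG2 cells transiently transfected with cis-promoter-driven multiplexed reporter units; 24 h compound exposure. Reporter mRNA measured by RT-PCR, 6-FAM labeling, HpaI digestion and capillary electrophoresis; bidirectional fit versus DMSO baseline.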

[12] = ATG_VDRE_CIS: Attagene CIS-FACTORIAL HepG2 Assay for human Vitamin D Receptor Element (VDRE) (AID 2282968); conditions: HepG2 VDRE cis-reporter transcription, actives raise or lower the signal
In short: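 HepG2 cells transiently transfected with cis-element reporter units, dosed 24 h; reporter mRNA measured by RT-PCR, 6-FAM labeling, HpaI digestion and capillary electrophoresis. Activity fitted bidirectionally against DMSO baseline.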

[13] = biological target: Nuclear receptor subfamily 1 group I member 3 (Homo sapiens) (UniProt Q14994); experiment: ATG_CAR_TRANS: Attagene TRANS-FACTORIAL HepG2 Assay for human Constitutive Androstane Receptor (CAR) (AID 2282969; active = hit-call score of the fitted dose curve at least 0.9, where 1 is the maximum;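 also: activators raise reporter mRNA above DMSO so AC50 marks induction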); conditions: HepG2 Attagene TRANS-FACTORIAL CAR reporter
Sequence of Nuclear receptor subfamily 1 group I member 3 (Homo sapiens) (Q14994 whole entry, looked up, the tested form may be a part): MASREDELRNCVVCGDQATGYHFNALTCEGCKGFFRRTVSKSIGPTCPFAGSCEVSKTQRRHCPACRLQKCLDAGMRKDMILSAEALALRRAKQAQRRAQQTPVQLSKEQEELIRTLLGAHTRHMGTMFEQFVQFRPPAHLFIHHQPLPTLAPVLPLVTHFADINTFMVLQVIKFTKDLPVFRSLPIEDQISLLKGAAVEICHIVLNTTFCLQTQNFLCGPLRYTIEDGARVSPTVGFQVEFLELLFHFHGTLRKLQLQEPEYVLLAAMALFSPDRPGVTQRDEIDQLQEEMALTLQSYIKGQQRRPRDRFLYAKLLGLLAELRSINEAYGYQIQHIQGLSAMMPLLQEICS
In short: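 HepG2 cells transiently transfected with multiplexed GAL4-UAS reporter units expressing chimeric NR-Gal4 proteins; compound exposure 24 h. Reporter mRNA measured by RT-PCR, 6-FAM labelling, HpaI digestion and capillary electrophoresis; gain-of-signal fitted against DMSO baseline.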

[14] = biological target: Estrogen receptor (Homo sapiens) (UniProt P03372); experiment: ATG_ERa_TRANS: Attagene TRANS-FACTORIAL HepG2 Assay for human Estrogen Receptor alpha (ERa) (AID 2282970; active = hit-call score of the fitted dose curve at least 0.9, where 1 is the maximum); conditions: HepG2 Attagene TRANS ERa GAL4 reporter, mRNA
Sequence of Estrogen receptor (Homo sapiens) (P03372 whole entry, looked up, the tested form may be a part): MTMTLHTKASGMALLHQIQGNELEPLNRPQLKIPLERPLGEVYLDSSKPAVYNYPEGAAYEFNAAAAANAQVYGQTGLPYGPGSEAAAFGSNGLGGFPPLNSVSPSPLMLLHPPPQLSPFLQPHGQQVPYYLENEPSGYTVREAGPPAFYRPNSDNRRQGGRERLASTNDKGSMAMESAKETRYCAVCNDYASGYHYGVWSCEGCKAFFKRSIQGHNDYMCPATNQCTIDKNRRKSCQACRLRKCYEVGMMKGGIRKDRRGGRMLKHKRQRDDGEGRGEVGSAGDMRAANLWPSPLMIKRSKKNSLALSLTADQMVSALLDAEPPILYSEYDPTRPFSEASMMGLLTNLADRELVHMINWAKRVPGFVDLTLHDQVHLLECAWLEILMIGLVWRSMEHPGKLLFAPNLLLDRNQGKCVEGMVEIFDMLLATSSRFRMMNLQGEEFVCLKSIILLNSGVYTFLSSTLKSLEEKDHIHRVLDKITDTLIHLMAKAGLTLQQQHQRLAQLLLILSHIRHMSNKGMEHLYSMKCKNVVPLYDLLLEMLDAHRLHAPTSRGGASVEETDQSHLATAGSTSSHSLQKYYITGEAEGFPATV
In short: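 After 24 h of compound treatment, RNA from HepG2 cells bearing transfected GAL4-UAS reporter constructs is converted to cDNA, amplified and fluorescently labelled. Capillary electrophoresis resolves the ERa-linked reporter; DMSO serves as negative control.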

[15] = biological target: X-box-binding protein 1 (Homo sapiens) (UniProt P17861); experiment: ATG_Xbp1_CIS: Attagene CIS-FACTORIAL HepG2 Assay for human X-box Binding Protein 1 (XBP1) (AID 2282972); conditions: HepG2 XBP1 cis-element reporter, Attagene multiplex; actives raise or lower the signal
Sequence of X-box-binding protein 1 (Homo sapiens) (P17861 whole entry, looked up): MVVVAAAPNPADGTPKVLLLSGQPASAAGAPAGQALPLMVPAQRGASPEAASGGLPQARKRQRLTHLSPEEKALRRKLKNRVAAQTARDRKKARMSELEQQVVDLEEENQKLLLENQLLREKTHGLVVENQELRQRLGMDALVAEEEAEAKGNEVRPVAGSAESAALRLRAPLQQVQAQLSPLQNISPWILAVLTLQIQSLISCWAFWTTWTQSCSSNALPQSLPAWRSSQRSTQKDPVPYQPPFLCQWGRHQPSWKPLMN
In short: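 HepG2 cells transiently transfected with multiple cis-element reporter units report endogenous TF activity; 24 h exposure, then reporter mRNA measured by RT-PCR, 6-FAM labelling, HpaI digestion and capillary electrophoresis. Bidirectional fitting versus DMSO.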

[16] = ATG_M_19_TRANS: Attagene TRANS-FACTORIAL HepG2 Assay for M19 Transcription Factor (Internal Marker) (AID 2282974; active = hit-call score of the fitted dose curve at least 0.9, where 1 is the maximum); conditions: HepG2 Attagene TRANS-FACTORIAL M19 internal marker reporter
In short: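 HepG2 cells transiently transfected with multiple GAL4-UAS reporter transcription units were exposed to chemicals for 24 h. Reporter mRNA was read by RT-PCR, 6-FAM primer extension, HpaI digestion and capillary electrophoresis; gain of signal fitted relative to DMSO.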

[17] = ATG_GAL4_TRANS: Attagene TRANS-FACTORIAL HepG2 Assay for GAL4 (Internal Marker) (AID 2282976; active = hit-call score of the fitted dose curve at least 0.9, where 1 is the maximum); conditions: HepG2 Attagene TRANS GAL4 internal marker reporter
In short: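 RT-PCR/capillary electrophoresis readout of reporter mRNA. HepG2, transient MRTU transfection (GAL4-UAS reporters), 24 h compound exposure. Background-control endpoint, positive direction vs DMSO baseline.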

[18] = ATG_RORE_CIS: Attagene CIS-FACTORIAL HepG2 Assay for human RAR-related Orphan Receptor Element (RORE) (AID 2282959); conditions: HepG2 Attagene cis-factorial RORE reporter, mRNA; actives raise or lower the signal
In short: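 HepG2 cells transiently transfected with multiple cis-element reporter transcription units, exposed to chemical for 24 h. Reporter mRNA quantified by RT-PCR, 6-FAM primer-extension labeling, HpaI digestion and capillary electrophoresis; bidirectional fit versus DMSO baseline.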

[19] = biological target: Steroid hormone receptor ERR1 (Homo sapiens) (UniProt P11474); experiment: ATG_ERRa_TRANS: Attagene TRANS-FACTORIAL HepG2 Assay for human Estrogen-Related Receptor alpha (ERRa) (AID 2282971; active = hit-call score of the fitted dose curve at least 0.9, where 1 is the maximum); conditions: HepG2 Attagene TRANS reporter, ERRa transactivation
Sequence of Steroid hormone receptor ERR1 (Homo sapiens) (P11474 whole entry, looked up, the tested form may be a part): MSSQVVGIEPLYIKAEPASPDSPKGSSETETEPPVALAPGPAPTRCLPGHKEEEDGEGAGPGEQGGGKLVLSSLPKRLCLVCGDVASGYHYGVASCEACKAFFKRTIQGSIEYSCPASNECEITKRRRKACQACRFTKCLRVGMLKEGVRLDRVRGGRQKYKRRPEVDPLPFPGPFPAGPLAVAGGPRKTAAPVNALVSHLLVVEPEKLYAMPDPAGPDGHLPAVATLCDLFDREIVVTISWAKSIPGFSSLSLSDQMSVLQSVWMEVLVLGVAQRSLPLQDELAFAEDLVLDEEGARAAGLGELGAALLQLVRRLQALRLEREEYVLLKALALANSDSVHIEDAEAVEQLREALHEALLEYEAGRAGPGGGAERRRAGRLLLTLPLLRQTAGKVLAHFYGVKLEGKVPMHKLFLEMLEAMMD
In short: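 Transfected HepG2, 24 h dosing, ERRa-Gal4 chimera driving GAL4-UAS reporter. Readout: reporter mRNA via RT-PCR plus capillary electrophoresis (fluorescence). Positive direction vs DMSO control.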

[20] = biological target: Transcription factor Sp1 (Homo sapiens) (UniProt P08047); experiment: ATG_Sp1_CIS: Attagene CIS-FACTORIAL HepG2 Assay for human Specificity Protein 1 (Sp1) (AID 2282961); conditions: HepG2 Sp1 cis-reporter transcription, actives raise or lower the signal
Sequence of Transcription factor Sp1 (Homo sapiens) (P08047 whole entry, looked up): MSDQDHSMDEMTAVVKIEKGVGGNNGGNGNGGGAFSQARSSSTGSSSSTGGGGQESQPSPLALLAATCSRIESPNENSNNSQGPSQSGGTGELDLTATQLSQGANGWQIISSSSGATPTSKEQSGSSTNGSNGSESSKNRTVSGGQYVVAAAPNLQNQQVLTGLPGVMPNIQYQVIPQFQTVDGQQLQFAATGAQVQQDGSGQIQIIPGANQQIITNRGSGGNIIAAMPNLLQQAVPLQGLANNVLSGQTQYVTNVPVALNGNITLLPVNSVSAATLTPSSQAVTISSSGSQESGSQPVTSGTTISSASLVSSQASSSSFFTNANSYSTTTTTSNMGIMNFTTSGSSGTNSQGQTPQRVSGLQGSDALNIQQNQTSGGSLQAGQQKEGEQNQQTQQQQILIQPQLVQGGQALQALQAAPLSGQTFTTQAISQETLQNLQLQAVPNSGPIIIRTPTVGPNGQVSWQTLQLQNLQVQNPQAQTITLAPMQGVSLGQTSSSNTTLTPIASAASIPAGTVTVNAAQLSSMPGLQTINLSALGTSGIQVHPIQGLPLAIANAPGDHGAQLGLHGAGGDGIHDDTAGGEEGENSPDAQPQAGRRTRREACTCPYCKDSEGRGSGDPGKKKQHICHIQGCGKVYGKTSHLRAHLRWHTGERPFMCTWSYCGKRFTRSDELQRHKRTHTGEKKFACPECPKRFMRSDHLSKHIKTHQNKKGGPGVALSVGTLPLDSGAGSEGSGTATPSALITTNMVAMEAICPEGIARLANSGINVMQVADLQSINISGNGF
In short: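 HepG2 cells transiently transfected with multiple reporter transcription units driven by cis-regulatory elements; Sp1-responsive reporter mRNA measured 24 h after dosing by RT-PCR and capillary electrophoresis fluorescence, fitted bidirectionally against DMSO baseline.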

Measured: AC50

CC1CCC(=O)C1=O (stereo not drawn)
active: [3] 59 µM
not listed: [18] | [19] | [20]
inactive: all other assays above

CCCCOCCOCCOC(C)=O
not listed: [7] | [9] | [13] | [20]
inactive: all other assays above

Cc1ccc2c(c1)CCCN2
active: [3] 65.1 µM
not listed: [12] | [16] | [17] | [18] | [19]
inactive: all other assays above

CCCC(C)C(=O)OCC (stereo not drawn)
not listed: [6] | [13] | [16] | [19]
inactive: all other assays above

CC/C=C\CCOC(=O)c1ccccc1O
not listed: [18]
inactive: all other assays above

C=CCCCCCCCCC=O
active: [3] 100 µM | [4] 64.2 µM
not listed: [16] | [18]
inactive: all other assays above

CC1(C)CCC[C@]2(C)[C@H]3CC(=O)O[C@]3(C)CC[C@@H]12
active: [3] 3.61 µM | [14] 2.7 µM
not listed: [6] | [9] | [12] | [13] | [17] | [19]
inactive: all other assays above

CCc1cccc(C)c1N(C(=O)CS(=O)(=O)O)C(C)COC (stereo not drawn)
active: [3] 29.2 µM | [14] 56.2 µM
not listed: [16] | [18] | [19]
inactive: all other assays above

O=C(Oc1ccccc1)c1ccccc1C(=O)Oc1ccccc1
active: [3] 24.6 µM | [9] 51.4 µM
not listed: [12] | [13] | [18] | [19]
inactive: all other assays above

C=C(C)C(=O)OCCOC(=O)C(=C)C
not listed: [13] | [16] | [20]
inactive: all other assays above

CC(C)=CCCC(C)=CC#N
active: [3] 25.5 µM
not listed: [4] | [19]
inactive: all other assays above

CCCc1ccc(O)c(OC)c1
not listed: [4] | [13] | [16] | [17] | [19]
inactive: all other assays above

CCN1CCCC1=O
not listed: [4] | [14] | [16] | [17] | [19] | [20]
inactive: all other assays above

C=CC(=O)NC(C)(C)C
active: [3] 26.9 µM
not listed: [4] | [16] | [17] | [19]
inactive: all other assays above
